Laboratory results from the supplement of paper PMC10646978.
± gives the standard deviation.

tested on: RAW-Dual (murine macrophage reporter line); experiment: NF-kB reporter (SEAP) activity fold change vs agonist alone; higher = enhanced NF-kB activity; conditions: modulator concentration 10 µM; agonist: MPLA […]
Method in brief: (§1)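 In 384-well plates holding 50 000 RAW-Dual murine macrophage reporter cells per well, compound at 10 μM final was pre-incubated for 1 hour at 37 °C, after which a PRR agonist was added overnight. Supernatant SEAP read with QUANTI-Blue at 620 nm absorbance reported NF-κB, and Lucia luciferase read with QUANTI-Luc luminescence reported IRF. Fold change values come from dividing each reporter signal by the mean of agonist-only control wells on the same plate, averaged over replicate plates with propagated errors.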

| Compound | NF-kB reporter |
| --- | --- |
| Fc1ccccc1C=NNc1nc(-c2ccccc2)cc(-c2ccccc2)n1 | 1.05 ± 0.17 |
| Cc1cnc2c(c1NCCCO)c(=O)n(C)c(=O)n2C | 1.02 ± 0.027 |
| COc1ccc2sc(C)[n+](CCCS(=O)(=O)[O-])c2c1 | 0.923 ± 0.064 |
| Cc1cc(C(=O)Nc2ccccc2S(C)(=O)=O)no1 | 0.992 ± 0.055 |
| CCC(=O)Nc1ccc(S(=O)(=O)N2CCSC(c3ccccc3C)CC2)c(C)c1 (stereo not given) | 0.937 ± 0.087 |
| CCCCCN(CCCCC)C(=O)C(CCC(=O)[O-])NC(=O)c1ccc(Cl)c(Cl)c1 (stereo not given) [Prestw-915] | 0.901 ± 0.064 |
| Cc1cccc(C)c1OCC(C)N.Cl (stereo not given) | 0.953 ± 0.058 |
| CC(=O)Nc1nnc(S(N)(=O)=O)s1 | 1.07 ± 0.11 |
| CN(C(=NS(=O)(=O)c1ccccc1)c1ccccc1)c1ccc(O)cc1 | 1.16 ± 0.096 |
| Cl.Cl.Cn1cc(CNCC2CCN(c3ncc(C(=O)NO)cn3)CC2)c2ccccc21 | 2.69 ± 0.12 |
| COc1cc2c(cc1Cc1cccc(Cl)c1F)c(=O)c(C(=O)O)cn2[C@H](CO)C(C)C | 1.25 ± 0.085 |
| O=C1CNC(=O)N1CC(O)Cn1c2ccc(Br)cc2c2cc(Br)ccc21 (stereo not given) | 0.908 ± 0.025 |
| Cc1ccc(CNC(=O)CN(c2cccc3ccccc23)S(C)(=O)=O)cc1 | 0.957 ± 0.073 |
| CN1CCC(COc2cnc(-c3cccc(Cn4nc(-c5cccc(C#N)c5)ccc4=O)c3)nc2)CC1 | 1.06 ± 0.082 |
| Cc1cc(-n2cc(C(=O)N3CCOCC3)nn2)ccc1F | 1.02 ± 0.065 |
| COc1ccc(-c2oc(N=Cc3ccccc3O)c(C#N)c2-c2ccc(OC)cc2)cc1 | 0.997 ± 0.035 |
| O=C(Oc1ccc(C=Nc2ccc([N+](=O)[O-])cc2)cc1)c1ccccc1 | 0.978 ± 0.056 |
| COc1ccc(Br)cc1C(=O)Nc1cc(C(F)(F)F)cc(C(F)(F)F)c1 | 1.01 ± 0.044 |
| Cc1ccc(-n2c(C)cc(C=NNC(=O)CN3CCOCC3)c2C)c(C)c1 | 1.09 ± 0.097 |
| CC1=C(C(=O)Nc2cccc(C)n2)C(c2ccsc2)C2=C(CC(C)(C)CC2=O)N1 (stereo not given) | 0.996 ± 0.059 |

| Compound | NF-kB reporter |
| --- | --- |
| Cc1oncc1CNC(=O)c1ccc(C(C)(C)C)cc1 | 1.07 ± 0.049 |
| O=C(NN=Cc1c(O)ccc2ccccc12)c1ccccc1Br | 1.14 ± 0.092 |
| Cc1cc(C)nc(Nc2ncc(O)n2-c2ccc(F)cc2)n1 | 1.01 ± 0.038 |
| CNCCC[C@]12CC[C@H](c3ccccc31)c1ccccc12 [Prestw-346] | 0.93 ± 0.095 |
| CCOC(=O)N1CCN(C(=O)C2CCN(Cc3ccc(C)o3)CC2)CC1 | 0.98 ± 0.08 |
| CCNC(=O)CCC/C=C\C[C@@H]1[C@@H](/C=C/C(O)CCc2ccccc2)[C@@H](O)C[C@@H]1O (stereo not given in full) | 0.953 ± 0.041 |
| CC(=O)Oc1ccc2c(C)c(Cl)c(=O)oc2c1C | 0.96 ± 0.1 |
| CC(=O)Nc1ccc(C(=O)CSc2nnc[nH]2)cc1 | 1.01 ± 0.087 |
| CCN(CC)c1ccc(-c2noc(CN3CCSCC3)n2)cn1 | 0.902 ± 0.041 |
| Cc1cc(OC2CCN(S(=O)(=O)CCc3ccccc3)C2)cc(=O)n1C (stereo not given) | 1.15 ± 0.067 |
| CCOC(=O)C1CCN(C(=O)c2ccc(C#CC(C)(C)O)cc2)CC1 | 1.1 ± 0.1 |
| COC(=O)[C@H](c1ccccc1Cl)N1CCc2sccc2C1.O=S(=O)(O)O | 1.06 ± 0.12 |
| CN1CCC(OC(c2ccccc2)c2ccccc2)CC1.Cl | 1.22 ± 0.087 |
| CNCCCN1c2ccccc2CCc2ccccc21.Cl | 1.54 ± 0.1 |
| Cc1cccc2sc(OC3CN(C(=O)Nc4ccccc4C(F)(F)F)C3)nc12 | 0.872 ± 0.043 |
| NC(=O)c1ccccc1O | 0.978 ± 0.085 |
| CSCCC(NC(C)=O)C(=O)NC1CCN(c2nc(C)nc3c2CCCC3)CC1 (stereo not given) | 0.896 ± 0.048 |
| CCOC(=O)C1=C(C)N(CC(C)C)C(=O)C1=Cc1cccc(Br)c1 | 0.869 ± 0.051 |
| Cc1cccc(C(=O)NC2CCC(F)(F)CC2)c1 | 1.03 ± 0.058 |
| CCOC(C#CCN(CC)CC)(c1ccccc1)c1ccccc1.Cl | 0.424 ± 0.031 |

tested on: RAW-Dual (murine macrophage reporter line); experiment: IRF reporter (Lucia luciferase) activity fold change vs agonist alone; higher = enhanced IRF activity; conditions: modulator concentration 10 µM; agonist: 3'3'-cGAMP 10 ug/mL
Method in brief: as §1

| Compound | IRF reporter |
| --- | --- |
| Fc1ccccc1C=NNc1nc(-c2ccccc2)cc(-c2ccccc2)n1 | 1.01 ± 0.028 |
| Cc1cnc2c(c1NCCCO)c(=O)n(C)c(=O)n2C | 0.881 ± 0.04 |
| COc1ccc2sc(C)[n+](CCCS(=O)(=O)[O-])c2c1 | 0.923 ± 0.086 |
| Cc1cc(C(=O)Nc2ccccc2S(C)(=O)=O)no1 | 0.995 ± 0.056 |
| CCC(=O)Nc1ccc(S(=O)(=O)N2CCSC(c3ccccc3C)CC2)c(C)c1 (stereo not given) | 0.412 ± 0.018 |
| CCCCCN(CCCCC)C(=O)C(CCC(=O)[O-])NC(=O)c1ccc(Cl)c(Cl)c1 (stereo not given) [Prestw-915] | 1.1 ± 0.073 |
| Cc1cccc(C)c1OCC(C)N.Cl (stereo not given) | 0.89 ± 0.061 |
| CC(=O)Nc1nnc(S(N)(=O)=O)s1 | 0.941 ± 0.029 |
| CN(C(=NS(=O)(=O)c1ccccc1)c1ccccc1)c1ccc(O)cc1 | 0.968 ± 0.063 |
| Cl.Cl.Cn1cc(CNCC2CCN(c3ncc(C(=O)NO)cn3)CC2)c2ccccc21 | 0.067 ± 0.0071 |
| COc1cc2c(cc1Cc1cccc(Cl)c1F)c(=O)c(C(=O)O)cn2[C@H](CO)C(C)C | 0.822 ± 0.026 |
| O=C1CNC(=O)N1CC(O)Cn1c2ccc(Br)cc2c2cc(Br)ccc21 (stereo not given) | 0.989 ± 0.22 |
| Cc1ccc(CNC(=O)CN(c2cccc3ccccc23)S(C)(=O)=O)cc1 | 1.08 ± 0.031 |
| CN1CCC(COc2cnc(-c3cccc(Cn4nc(-c5cccc(C#N)c5)ccc4=O)c3)nc2)CC1 | 0.713 ± 0.04 |
| Cc1cc(-n2cc(C(=O)N3CCOCC3)nn2)ccc1F | 0.98 ± 0.045 |
| COc1ccc(-c2oc(N=Cc3ccccc3O)c(C#N)c2-c2ccc(OC)cc2)cc1 | 0.921 ± 0.2 |
| O=C(Oc1ccc(C=Nc2ccc([N+](=O)[O-])cc2)cc1)c1ccccc1 | 0.713 ± 0.025 |
| COc1ccc(Br)cc1C(=O)Nc1cc(C(F)(F)F)cc(C(F)(F)F)c1 | 0.982 ± 0.036 |
| Cc1ccc(-n2c(C)cc(C=NNC(=O)CN3CCOCC3)c2C)c(C)c1 | 0.822 ± 0.024 |
| CC1=C(C(=O)Nc2cccc(C)n2)C(c2ccsc2)C2=C(CC(C)(C)CC2=O)N1 (stereo not given) | 0.954 ± 0.04 |

| Compound | IRF reporter |
| --- | --- |
| Cc1oncc1CNC(=O)c1ccc(C(C)(C)C)cc1 | 0.779 ± 0.039 |
| O=C(NN=Cc1c(O)ccc2ccccc12)c1ccccc1Br | 0.612 ± 0.1 |
| Cc1cc(C)nc(Nc2ncc(O)n2-c2ccc(F)cc2)n1 | 0.992 ± 0.074 |
| CNCCC[C@]12CC[C@H](c3ccccc31)c1ccccc12 [Prestw-346] | 1.12 ± 0.07 |
| CCOC(=O)N1CCN(C(=O)C2CCN(Cc3ccc(C)o3)CC2)CC1 | 1.02 ± 0.051 |
| CCNC(=O)CCC/C=C\C[C@@H]1[C@@H](/C=C/C(O)CCc2ccccc2)[C@@H](O)C[C@@H]1O (stereo not given in full) | 0.994 ± 0.055 |
| CC(=O)Oc1ccc2c(C)c(Cl)c(=O)oc2c1C | 0.93 ± 0.024 |
| CC(=O)Nc1ccc(C(=O)CSc2nnc[nH]2)cc1 | 0.916 ± 0.045 |
| CCN(CC)c1ccc(-c2noc(CN3CCSCC3)n2)cn1 | 0.983 ± 0.059 |
| Cc1cc(OC2CCN(S(=O)(=O)CCc3ccccc3)C2)cc(=O)n1C (stereo not given) | 0.7 ± 0.054 |
| CCOC(=O)C1CCN(C(=O)c2ccc(C#CC(C)(C)O)cc2)CC1 | 0.91 ± 0.048 |
| COC(=O)[C@H](c1ccccc1Cl)N1CCc2sccc2C1.O=S(=O)(O)O | 1.11 ± 0.081 |
| CN1CCC(OC(c2ccccc2)c2ccccc2)CC1.Cl | 0.638 ± 0.025 |
| CNCCCN1c2ccccc2CCc2ccccc21.Cl | 0.45 ± 0.017 |
| Cc1cccc2sc(OC3CN(C(=O)Nc4ccccc4C(F)(F)F)C3)nc12 | 1.12 ± 0.065 |
| NC(=O)c1ccccc1O | 0.945 ± 0.032 |
| CSCCC(NC(C)=O)C(=O)NC1CCN(c2nc(C)nc3c2CCCC3)CC1 (stereo not given) | 0.957 ± 0.073 |
| CCOC(=O)C1=C(C)N(CC(C)C)C(=O)C1=Cc1cccc(Br)c1 | 0.909 ± 0.03 |
| Cc1cccc(C(=O)NC2CCC(F)(F)CC2)c1 | 0.823 ± 0.034 |
| CCOC(C#CCN(CC)CC)(c1ccccc1)c1ccccc1.Cl | 0.773 ± 0.051 |
